The values that follow come from PubChem BioAssay AID777 (Sanford-Burnham Center for Chemical Genomics, 2007).

In all, about 96,000 compounds went through this assay and about 19,000 (20%) were called active. The list is a sample of the results. Values without a mark were called inactive.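 The calls were made as follows: active = blocking of liver enzyme CYP2C9 beyond about 50% at 5 µM (limit read from the data); inactive = the rest.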

The test deals with Cytochrome P450 2C9 (Homo sapiens) (UniProt P11712). As to the kind of experiment: blockers of cytochrome P450 2C9 activity – biochemical, luminescence, ADME assay, primary screen (AID 777). As to conditions: CYP2C9 Supersomes, luciferin-H conversion, at 5 µM, stronger effect = higher value.
Cytochrome P450 2C9 (Homo sapiens), sequence (P11712 whole entry, looked up): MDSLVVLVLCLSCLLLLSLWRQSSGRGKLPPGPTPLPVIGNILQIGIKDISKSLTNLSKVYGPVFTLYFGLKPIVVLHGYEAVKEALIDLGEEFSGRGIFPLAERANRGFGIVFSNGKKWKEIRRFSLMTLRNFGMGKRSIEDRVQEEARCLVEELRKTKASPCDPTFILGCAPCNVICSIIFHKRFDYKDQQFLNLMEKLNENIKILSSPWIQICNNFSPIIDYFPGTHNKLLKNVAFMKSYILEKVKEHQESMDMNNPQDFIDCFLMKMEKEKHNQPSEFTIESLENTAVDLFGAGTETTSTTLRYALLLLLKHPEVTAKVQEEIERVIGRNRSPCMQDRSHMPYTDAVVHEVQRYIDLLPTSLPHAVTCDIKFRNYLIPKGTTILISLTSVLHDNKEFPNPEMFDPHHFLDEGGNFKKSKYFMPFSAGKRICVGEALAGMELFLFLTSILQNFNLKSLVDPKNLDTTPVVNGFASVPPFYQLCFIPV
A word on the inhibition: it is the change of the read-out against control, counted positive when it falls. Regarding `Cc1ccc2c(c1)N(C(=O)CCC(=O)N1CCc3ccccc3C1)CCO2`, the inhibition was 13.6%.

`O=C(CSCc1ccc(Cl)cc1)N1CCCCC1`: the inhibition is -83.2%.

For `COc1ccc(CC(=O)n2nc(-c3cccnc3)nc2N)cc1`, the inhibition was 9%.

Consider `COc1cc(=O)[nH]c(=O)n1C(=O)Cc1ccccc1`, for which the inhibition was 11.7%.

For the compound `COc1ccc(-n2c(SC)nc(O)cc2=O)cc1`, the inhibition is -81.1%.

With `O=S(=O)(c1ccccc1)N(CC(O)CN1CCCCC1)c1ccccc1` (stereo not drawn), the inhibition was 56% (active).

`CCCC(=O)Nc1c(O)c2ccccc2[nH]c1=O`: the inhibition is 5.2%.

Take `COc1ccc(C2CC(=O)C=C(NCC3CCCO3)C2)cc1` (stereo not drawn): the inhibition is 9.3%.

As for `O=C(Cn1cnc2c(cnn2-c2ccccc2)c1=O)NCc1ccccc1`, the inhibition was -7.3%.

For `NC(=O)c1ccccc1NC(=O)c1ccccc1F`, the inhibition was -7.7%.

With `O=C(CSCc1ccccc1)N1CCc2ccccc21`, the inhibition was -12.4%.

Take `O=P(O)(CN1CCCCC1)CN1CCCCC1`: the inhibition was -9.6%.

As for `Cc1sc2c(c1C)c(=O)n(-c1ccccc1)c1nncn21`, the inhibition was -2.8%.

For the compound `O=c1[nH]nc(CSCc2ccccc2Cl)[nH]1`, the inhibition was -20.8%.

Consider `Cc1cccc(S(=O)(=O)CC(=O)Nc2nc(-c3ccccc3)cs2)c1`, for which the inhibition was 91.4% (active).

For the compound `Cc1ccc(C(=O)c2c(NC(=O)c3ccccc3)sc(C)c2C)cc1`, the inhibition was 43%.

`COc1ccc(C(=O)CSc2nnc(COc3ccccc3)n2Cc2ccco2)cc1`: the inhibition is 55.9% (active).

As to `Cc1ccc2nc(SCc3nnc(-c4ccccc4[N+](=O)[O-])o3)c(C#N)cc2c1`, the inhibition is 20%.

Take `Cc1cccc(CSc2nnc(NC(=O)CSc3nnc(C)s3)s2)c1`: the inhibition was -12%.

For `O=C(C1CCCO1)N1CCC(c2nc3ccccc3[nH]2)CC1` (stereo not drawn), the inhibition is -3.1%.

With `O=C(CCCn1c(=O)oc2ccccc21)Nc1cccnc1`, the inhibition is -30.9%.

`CCOc1ccc(CNC(=O)C2CCC(=O)N2C2CCCC2)cc1OC` (stereo not drawn): the inhibition is 4.4%.

For the compound `CC1(C)CC(=O)C(C=NCCC2=CCCCC2)=C(O)C1`, the inhibition is 0.7%.

On to `O=C(c1cc2c(s1)CCC2)N1CCN(c2ccccc2)CC1`, for which the inhibition was 54.4% (active).

In the case of `CCCCCN1CC(O)=C(c2ccccc2)C1=N`, the inhibition is -11.3%.

As for `C=CCn1c(N)c(C(=O)OCC(C)C)c2nc3ccccc3nc21`, the inhibition is 28.3%.

`COc1cc(CNCc2cccs2)cc(Br)c1OC`: the inhibition is 8.7%.

Turning to `CCC(O)CNc1nc(-n2nc(C)cc2C)nc2sc3c(c12)CC(C)(C)OC3` (stereo not drawn), the inhibition was 19.9%.
